The panel holds about 83,000 compounds, 20% with a hit somewhere; the sample as a whole holds those more often.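 Cell lines were cultured in 96-well plates, exposed to a single compound concentration, and assessed for percent growth 48 hours later.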 Unmarked numbers belong to inactive results. Active and inactive are the calls of the source. Rule for the calls: active = growth percent below 10; inactive = the rest.

Test systems include SK-MEL-2 melanoma; EKVX NSCLC; SN12C renal; UO-31 renal; TK-10 renal; ACHN renal; CAKI-1 renal; A498 renal; CCRF-CEM leukemia; MOLT-4 leukemia; SR leukemia; RPMI-8226 leukemia; OVCAR-8 ovarian; OVCAR-5 ovarian; OVCAR-4 ovarian; SK-OV-3 ovarian; IGROV1 ovarian; OVCAR-3 ovarian; HS 578T breast; NCI/ADR-RES ovarian.
Holding throughout (assay): NCI-60 one-dose screen, 48 h (100 = growth as untreated, 0 = no growth, -100 = all killed)
What all share (conditions): 10 µM unless noted

As to `Cc1c2ccncc2c(C)c2c1c1ccccc1n2CCCCCC(=O)O`, the growth is 92.4% in the test with SK-MEL-2 melanoma; 90.3% in the test with EKVX NSCLC; 94.2% in the test on SN12C renal; 56.7% in the test on UO-31 renal; 128% with TK-10 renal; 82.9% in the test on ACHN renal. Further, the growth is 91.1% in the test on CAKI-1 renal; 52.8% in the test with A498 renal; 94.1% in the test with CCRF-CEM leukemia; 74.8% in the test on MOLT-4 leukemia; 65.1% with SR leukemia; 86.3% in the test on RPMI-8226 leukemia. Moreover, the growth in the test on OVCAR-8 ovarian is 79.5%; with OVCAR-5 ovarian, 109%; in the test on OVCAR-4 ovarian, 94.3%; with SK-OV-3 ovarian it was 95.6%; in the test on IGROV1 ovarian, 76.9%; with OVCAR-3 ovarian, 93.1%. Besides, the growth in the test on HS 578T breast was 88.5%; in the test on NCI/ADR-RES ovarian, 80.1%.
Take `CCCC1Cc2cc(-n3nc(C)c4c3CC(C)(C)CC4=O)cc(NC3CCC(O)CC3)c2C(=O)N1` (stereo not drawn): the growth in the test on SK-MEL-2 melanoma is 48.7%; in the test on EKVX NSCLC, 62.8%; with SN12C renal it was 38%; in the test on UO-31 renal, 28.9%; with TK-10 renal it was 38.2%; with ACHN renal, 29.3%. The growth in the test with CAKI-1 renal was 30.4%; in the test on A498 renal, 37.6%; in the test on CCRF-CEM leukemia it was 35%; in the test with MOLT-4 leukemia, 16.8%; in the test with SR leukemia, 29.5%; in the test with RPMI-8226 leukemia, 51%. The growth in the test with OVCAR-8 ovarian is 40.3%; with OVCAR-5 ovarian, 58.8%; in the test on OVCAR-4 ovarian, 62.5%; in the test on SK-OV-3 ovarian it was 17.1%; with OVCAR-3 ovarian, 52.6%; in the test with HS 578T breast it was 59.1%. Further, in the test with NCI/ADR-RES ovarian, the growth is 47%.
Consider `O=C(Nc1ccccc1)Nc1ccccc1CNc1nc(Nc2ccc(OCCN3CCCC3)cc2)ncc1Cl`, for which the growth in the test with SK-MEL-2 melanoma was 49.9%; in the test with EKVX NSCLC, 85.8%; with SN12C renal it was 57.8%; in the test with UO-31 renal, 39.6%; in the test on TK-10 renal, 94.8%; with ACHN renal, 18.2%. Moreover, the growth was 62.7% in the test with CAKI-1 renal; 31.5% with A498 renal; 20.4% in the test with CCRF-CEM leukemia; 37.9% with MOLT-4 leukemia; -6.4% (active) in the test with SR leukemia; -0.283% (active) in the test with RPMI-8226 leukemia. In addition, the growth in the test on OVCAR-8 ovarian was 50.4%; in the test with OVCAR-5 ovarian, 106%; in the test on OVCAR-4 ovarian, 19.5%; in the test with SK-OV-3 ovarian, 86.1%; in the test with IGROV1 ovarian, 84.2%; in the test on OVCAR-3 ovarian it was 2.33% (active). Moreover, the growth in the test on NCI/ADR-RES ovarian is 71%.
For the compound `CCCCN(CCC#N)C(N)=O`, the growth in the test on SK-MEL-2 melanoma was 104%; in the test on EKVX NSCLC, 101%; in the test on SN12C renal, 106%; in the test on UO-31 renal, 98.4%; with TK-10 renal it was 98.9%; with ACHN renal it was 97.7%. The growth with CAKI-1 renal was 82.7%; in the test with A498 renal, 89.6%; in the test with CCRF-CEM leukemia, 96.7%; in the test with MOLT-4 leukemia it was 107%; in the test with SR leukemia, 130%; with RPMI-8226 leukemia, 113%. The growth is 107% in the test with OVCAR-8 ovarian; 106% with OVCAR-5 ovarian; 122% in the test with OVCAR-4 ovarian; 109% with SK-OV-3 ovarian; 100% with IGROV1 ovarian; 89.7% in the test on OVCAR-3 ovarian. Further, the growth in the test with NCI/ADR-RES ovarian is 109%.
In the case of `O=C(Nc1ncc(Cc2ccccc2)s1)c1cc(-c2ccccc2)nc2ccccc12`, the growth in the test with SK-MEL-2 melanoma was 105%; in the test with EKVX NSCLC, 98.1%; with SN12C renal, 104%; in the test with UO-31 renal, 78.7%; with TK-10 renal, 98.1%; in the test on ACHN renal, 99.4%. The growth with CAKI-1 renal is 93.7%; in the test with A498 renal, 103%; with CCRF-CEM leukemia it was 95.4%; with MOLT-4 leukemia, 95.6%; in the test on SR leukemia, 105%; with RPMI-8226 leukemia it was 95.7%. Further, the growth with OVCAR-8 ovarian was 98.4%; in the test on OVCAR-5 ovarian, 98.6%; in the test on OVCAR-4 ovarian it was 108%; in the test with SK-OV-3 ovarian, 96.7%; in the test with IGROV1 ovarian, 87.3%; with OVCAR-3 ovarian, 104%. The growth with NCI/ADR-RES ovarian was 87.8%.
`CC(CN)[C@@H]1CC[C@]2(CO)CC[C@]3(C)[C@H](CC[C@@H]4[C@@]5(C)CCC(NCCO)C(C)(C)[C@@H]5CC[C@]43C)[C@@H]12` (stereo partly drawn): the growth in the test with SK-MEL-2 melanoma was 94.4%; in the test on EKVX NSCLC, 73%; in the test on SN12C renal it was 80.1%; in the test with UO-31 renal, 69.7%; in the test with TK-10 renal it was 93.4%; in the test with ACHN renal it was 95%. For the same compound, the growth in the test with CAKI-1 renal was 59.9%; in the test on A498 renal it was 87.2%; with CCRF-CEM leukemia it was 6.44% (active); in the test with MOLT-4 leukemia, 18.3%; in the test with SR leukemia, -21.5% (active); in the test with RPMI-8226 leukemia, 0.0868% (active). Besides, the growth in the test with OVCAR-8 ovarian was 75.8%; with OVCAR-5 ovarian, 84.2%; in the test with OVCAR-4 ovarian, 77.3%; in the test with SK-OV-3 ovarian, 100%; in the test on OVCAR-3 ovarian, 53.1%; in the test with HS 578T breast, 58.7%. The growth with NCI/ADR-RES ovarian was 91.1%.
In the case of `CC1=C(C(=O)c2ccccc2)C(c2ccc3c(c2)OCO3)NC(=S)N1` (stereo not drawn), the growth is 60.5% with SK-MEL-2 melanoma; 73.5% in the test on EKVX NSCLC; 51.4% with SN12C renal; 55.7% with UO-31 renal; 66% in the test on TK-10 renal; 45.5% in the test with ACHN renal. Moreover, the growth in the test with CAKI-1 renal was 35.6%; with A498 renal it was -12.5% (active); in the test with CCRF-CEM leukemia, 41.2%; in the test on MOLT-4 leukemia, 36.6%; with SR leukemia, 6.28% (active); with RPMI-8226 leukemia, 44%. The growth in the test on OVCAR-8 ovarian is 46.7%; with OVCAR-5 ovarian, 72.5%; with OVCAR-4 ovarian, 82.3%; in the test with SK-OV-3 ovarian, 51.6%; in the test on OVCAR-3 ovarian, 12.9%; in the test on HS 578T breast, 23.4%. The growth in the test on NCI/ADR-RES ovarian is 43.3%.
As to `O=C(/C=C/c1ccco1)c1ccc(Nc2ccnc3cc(Cl)ccc23)cc1`, the growth in the test with SK-MEL-2 melanoma was 86.5%; in the test with EKVX NSCLC it was 85.2%; in the test with SN12C renal, 90.6%; with UO-31 renal, 94.8%; with TK-10 renal, 116%; in the test on ACHN renal, 96.5%. Besides, the growth in the test with CAKI-1 renal was 96%; with A498 renal, 33.6%; in the test with CCRF-CEM leukemia it was 45.1%; with MOLT-4 leukemia, 10.8%; in the test on SR leukemia, -50.4% (active); with RPMI-8226 leukemia it was -34.9% (active). Also, the growth in the test on OVCAR-8 ovarian is 81.3%; with OVCAR-5 ovarian it was 70.2%; in the test with OVCAR-4 ovarian, 103%; in the test on SK-OV-3 ovarian, 108%; with IGROV1 ovarian, 120%; with OVCAR-3 ovarian, 78.7%. In the test on NCI/ADR-RES ovarian, the growth is 73.9%.

These data come from PubChem BioAssay (NCI).
